DAX1 inh-1: blocks DAX1 repression of SF-1 activated StAR promoter | inhibition, % at 6.8 µM | AID 652010 | HEK293T StAR-luciferase reporter, SF-1/DAX-1 repression relief | 1.1% of 370,000 active;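 active means inhibition above the mean over all tested compounds plus 3 SD, cut at about 3.6% in these data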;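 further: 0% = DAX-1 cells with DMSO and 100% = cells lacking DAX-1 with DMSO; higher inhibition means more luminescence from relief of DAX-1 repression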
hcDAF-12 act: activators of H. contortus DAF-12 nuclear receptor. 1.4% of 370,000 active. AID 652067. activation, % at 6.8 µM. HEK293 hcDAF-12 lit1-tk-luc reporter, luminescence; 0% DMSO, 100% Δ7-dafachronic acid;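 active means activation above the mean of all tested compounds plus 3 SD, cut at about 5.5% in these data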;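 further: 100% = response to 3 µM Δ7-dafachronic acid high control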
PolyA inhibitor: yeast polyadenylation inhibition | activity score, % at 12 µM | S. cerevisiae SKY197-pL101 polyadenylation reporter, beta-gal luminescence; efflux-impaired pdr1/pdr3 knockout yeast; score 100 = 6 SD above DMSO | 0.02% of 300,000 active;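 active means lowest replicate activity score at least 50, where 100 means six control SD above control mean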;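 further: yeast exposed to compound for 9 h at 30 °C; higher score means more reporter readthrough which indicates perturbed polyadenylation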
ssDAF12 agonist: activates DAF-12 receptor from parasite S. stercoralis | HEK293 ssDAF-12/GRIP1 lit1-tk-luc reporter, luminescence; % of 3 µM dafachronic acid response | activation, % at 6.8 µM | 1% of 370,000 active | AID 652126;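 active means activation above the mean over all tested compounds plus 3 SD, cut at about 0.9% in these data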;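 further: 0% = DMSO-only wells and 100% = 3 µM delta7-dafachronic acid wells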
hgDAF-12 ag: agonists of H. glycines DAF-12 nuclear receptor; activation, % at 6.8 µM; AID 687014; 1.8% of 370,000 active; HEK293 GAL4-hgDAF12 UAS-luciferase reporter, agonist luminescence; normalized to butyrate control;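 active means activation above a cutoff set at the mean of all screened compounds plus 3 SD, cut at about 10% in these data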;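 further: 0% = DMSO wells and 100% = sodium butyrate wells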
DAX1 inh-2: NR0B1 (DAX1) inhibition; P51843; HEK293 Gal4-DAX1 luciferase reporter, luminescence; inhibition, % at 6.75 µM; 0.99% of 340,000 active; AID 504766;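 active means inhibition above the mean over all tested compounds plus 3 SD, cut at about 4.2% in these data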;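 further: 0% = DAX1-transfected cells with DMSO and 100% = empty-vector control cells with DMSO; inhibition shows as a rise in luminescence from relieved DAX1 repression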
Target sequence (P51843 207-470 limits assumed): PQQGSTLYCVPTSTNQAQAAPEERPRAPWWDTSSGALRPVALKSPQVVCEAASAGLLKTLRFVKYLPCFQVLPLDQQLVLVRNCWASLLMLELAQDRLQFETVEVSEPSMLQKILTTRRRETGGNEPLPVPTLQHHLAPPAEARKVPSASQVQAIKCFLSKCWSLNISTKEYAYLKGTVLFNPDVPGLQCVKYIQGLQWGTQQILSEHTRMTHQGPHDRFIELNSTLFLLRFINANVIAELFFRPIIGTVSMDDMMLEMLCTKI
* = called active by the depositor; ? = inconclusive; . = no result shown. The list is not random: actives were taken first. Their share in the collection is about 4.1%.

SMILES	DAX1 inh-1	hcDAF-12 act	PolyA inhibitor	ssDAF12 agonist	hgDAF-12 ag	DAX1 inh-2
Nc1ncnc2c1ncn2[C@@H]1O[C@H](CNC(=O)[C@@H](N)Cc2ccc(C(=O)c3ccccc3)cc2)[C@@H](O)[C@H]1O	0	0	.	-1	-1	.
O=C(c1cccc(COc2ccc(Cl)cc2Cl)c1)N1CCN(c2ccccn2)CC1	3	3	-10	1	11*	-2
CN(C)S(=O)(=O)c1cccc(NC(=O)c2c[nH]c3ccccc23)c1	0	2	0	1.3*	3	-1
Cc1cc(CN(C)C(=O)CCc2nnc(Cc3cccc(C(F)(F)F)c3)o2)on1	1	2	5	0	6	3
CCOC(=O)N1CCN(C(=O)C[C@H]2C[C@@]3(C(=O)OC)C(=C[C@H](C4CCCC4)O[C@@H]3C)N(Cc3cccc4ccccc34)C2=O)CC1	0	-2	.	-1	-3	.
NC(=O)N/N=C/c1sc(N2CCCCC2)nc1-c1cccs1	-2	0	2	-1	12*	-2
CCCCN1CCC(COC(=O)c2cc(Cl)c(N)c3c2OCCO3)CC1	4.5*	-2	.	-1	4	2
Cc1cccc(CN2[C@@H](C)[C@H](c3ccccc3)Oc3cc(Br)ccc3S2(=O)=O)c1	-1	-1	.	-1	3	.
O=C(Nc1ccc(F)cc1F)C1(c2cccs2)CCOCC1	-1	-1	8	0	0	4.5*
Cc1noc(C)c1C(=O)OCC(=O)/C=C1/N(C)c2ccccc2C1(C)C	0	-1	.	-1	4	5.9*
CC(C)c1ccc(NC(=O)C(c2ccccc2)N2CCOCC2)cc1 (stereo not drawn)	0	1	?	-1	4	1
Clc1cccc(-c2nc3c4ccccc4ccn3c2Cc2ccccc2)c1	0	5	.	1	2	.
CCOc1ccc(S(=O)(=O)Nc2cccc(C(=O)NCC(c3ccccc3)N(C)C)c2)cc1 (stereo not drawn)	3.6*	-1	3	-1	3	1
CC1CCCC(C)N1CCCNC(=O)CN1C(=O)c2cccnc2Oc2ccc(Cl)cc21 (stereo not drawn)	1	-2	22	-2	-1	4
CC(C)(C)NCC(O)CON=C1c2ccccc2-c2ccccc21 (stereo not drawn)	1	-1	-6	-2	-3	5.4*
COc1ccc(S(=O)(=O)N(C)C[C@H]2Oc3ccc(NC(=O)Cc4ccccc4)cc3C(=O)N([C@H](C)CO)C[C@@H]2C)cc1	-1	-2	.	-1	-1	1
Cc1ccc(S(=O)(=O)N2c3ccc(F)cc3C[C@H]2CSc2ccccc2)cc1	.	-2	.	-1	0	.
CCN(CC)C(=O)c1cc(-c2ccc(Br)cc2)on1	2	1	-20	0.9*	11*	2
COC(=O)[C@]1(CNC(=O)C(C)(C)C)CC(=O)N(Cc2ccc(Cl)cc2)[C@@H]1c1ccc(OC)cc1	-1	-1	.	-1	0	.
COc1cc2oc(-c3ccc(O)cc3)cc(=O)c2c(O)c1OC	-2	-2	-6	-1	3	-2
CC(C)c1ccc(NC(=O)C2(C)Cc3c(-c4ccccc4)ccnc3O2)cc1 (stereo not drawn)	-1	-1	.	-2	-1	.
COc1ccc(-n2cc(C(=O)c3ccccc3O)cn2)cc1	4	5	-13	0	11*	0
COc1ccc(CN(C)C(=O)Cc2c[nH]c3ccccc23)cc1	-1	6.1*	-1	1	1	-1
CN1CCN(c2cnn(-c3ccccc3)c(=O)c2Br)CC1	1	0	-6	-1	3	0
CN(C(=O)CCNC(=O)Cn1cnc2ccccc2c1=O)c1ccc(F)cc1	0	-2	10	-1	3	4.8*
CC(C)N(c1nnc(N)s1)C(C)C	-1	3	15	0	0	5.0*
O=C(CCNC(=O)Cn1ccc2ccccc2c1=O)NCCCN1CCOCC1	0	0	-3	-1	2	5.1*
CC(=O)Nc1ccc(C=NNc2ccc([N+](=O)[O-])cc2S(=O)(=O)Nc2ccccc2C(=O)O)cc1	3.9*	-1	.	-1	-2	1
O=C(c1ccco1)N1CCN(C2CN(C3CCCCC3)S(=O)(=O)C2)CC1 (stereo not drawn)	3.9*	0	.	-1	-1	.

Screening results deposited in PubChem by several laboratories.
